Several values for one entry are separate records, joined by “and”; a condition that tells them apart may be missing. Equal values may be shown once. Compounds without any hit were thinned out: in the full panel of roughly 83,000, 20% have a hit.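 Results are percent growth after 48 hours of single-concentration exposure. 100 means growth as in untreated cells, lower positive values show inhibition; negative values down to -100 show cell death.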 Activity calls are given as the source filed them.
Legend:
Test in all cases: NCI-60 one-dose screen, 48 h (100 = growth as untreated, 0 = no growth, -100 = all killed)
SR leukemia = tested on: SR leukemia
RPMI-8226 leukemia = tested on: RPMI-8226 leukemia
OVCAR-8 ovarian = settings: 10 µM
OVCAR-5 ovarian = tested on: OVCAR-5 ovarian
OVCAR-4 ovarian = tested on: OVCAR-4 ovarian
Procedure: Growth inhibition of the OVCAR-4 human tumor cell line is measured as a screen for anti-cancer activity. Cells are grown in 96 well plates and exposed to the test compound for 48 hours. Compounds are tested at a single concentration, which is 10^-5 M for most compounds. The reported endpoint is percent growth (GI% or GIPRCNT), where numbers from 0 - 100% represent growth inhibition, and numbers from -100% - 0 represent cell death. For example, a value of 40 represents 60% growth inhibition. A value of 0 means no net growth occurred over the course of the experiment. A value of -40 indicates 40% of cells at the beginning of the experiment died by the end of the experiment. A value of -100 means all cells are dead at the end of the experiment.
NCI-60 Human Tumor Cell Lines Screen was performed using the standard one-dose NCI protocol, which is described in more detail at https://dtp.cancer.gov/discovery_development/nci-60/default.htm.
Compounds with GIPRCNT values below 10 were considered active. Activity score was based on GIPRCNT using the following formula: […]
Score is 0 for GIPRCNT values of 100 or above, 50 for GIPRCNT values of 0, and 100 for GIPRCNT values of -100.

SK-OV-3 ovarian = tested on: SK-OV-3 ovarian
IGROV1 ovarian = tested on: IGROV1 ovarian
OVCAR-3 ovarian = tested on: OVCAR-3 ovarian
HS 578T breast = tested on: HS 578T breast
NCI/ADR-RES ovarian = tested on: NCI/ADR-RES ovarian

In the case of COc1ccc2sc3cccc(NCCN(C)C)c3c(=O)c2c1, the growth (SR leukemia; 10 µM) is reported as -31.7% (active), the growth (RPMI-8226 leukemia; 10 µM) is reported as 70.2% (inactive) and -6.71% (active) and the growth (OVCAR-8 ovarian) is reported as 40.9% (inactive) and 7.16% (active). For the same compound, the growth (OVCAR-5 ovarian; 10 µM) was 53.1% (inactive) and 9.58% (active), the growth (OVCAR-4 ovarian; 10 µM) was 64.7% (inactive) and -8.94% (active) and the growth (SK-OV-3 ovarian; 10 µM) was 57.2% (inactive) and 3.91% (active). For the same compound, the growth (IGROV1 ovarian; 10 µM) was 41.2% (inactive) and -2.42% (active), the growth (OVCAR-3 ovarian; 10 µM) was 61.6% (inactive) and 22.1% (inactive) and the growth (HS 578T breast; 10 µM) was 81.2% (inactive) and 8.98% (active). For the same compound, the growth (NCI/ADR-RES ovarian; 10 µM) was 48.5% (inactive) and 14.7% (inactive).

With CC[C@@]1(O)C(=O)OCc2c1cc1n(c2=O)Cc2cc3c(CN(C)C)c(O)ccc3nc2-1 the growth (SR leukemia; 10 µM) was -5.49% (active), the growth (RPMI-8226 leukemia; 10 µM) was -28.3% (active) and the growth (OVCAR-8 ovarian) was 3.57% (active). The growth (OVCAR-5 ovarian; 10 µM) was 8.58% (active) and 13.8% (inactive), the growth (OVCAR-4 ovarian; 10 µM) was 14% (inactive) and the growth (SK-OV-3 ovarian; 10 µM) was 10.6% (inactive) and 20.4% (inactive). The growth (IGROV1 ovarian; 10 µM) was 15.3% (inactive), the growth (OVCAR-3 ovarian; 10 µM) was -21.7% (active) and -9.74% (active) and the growth (HS 578T breast; 10 µM) was 28.5% (inactive). The growth (NCI/ADR-RES ovarian; 10 µM) was 13.9% (inactive) and 5.76% (active).

CC/C(=C(\c1ccccc1)c1ccc(OCCN(C)C)cc1)c1ccccc1 was tested, and the growth (SR leukemia; 10 µM) was -18.9% (active), the growth (SR leukemia; 12.5 µM) was -27.2% (active) and the growth (RPMI-8226 leukemia; 10 µM) was -28.3% (active). For the same compound, the growth (RPMI-8226 leukemia; 12.5 µM) was -38.1% (active), the growth (OVCAR-8 ovarian) was 60.5% (inactive) and the growth (OVCAR-5 ovarian; 12.5 µM) was -83.1% (active). The growth (OVCAR-4 ovarian; 10 µM) was 46.3% (inactive), the growth (OVCAR-4 ovarian; 12.5 µM) was 2.45% (active) and the growth (SK-OV-3 ovarian; 10 µM) was 76.8% (inactive). For the same compound, the growth (SK-OV-3 ovarian; 12.5 µM) was 32.6% (inactive), the growth (IGROV1 ovarian; 10 µM) was 41.2% (inactive) and the growth (IGROV1 ovarian; 12.5 µM) was -20.4% (active). For the same compound, the growth (OVCAR-3 ovarian; 10 µM) was 52.9% (inactive), the growth (OVCAR-3 ovarian; 12.5 µM) was -6.16% (active) and the growth (HS 578T breast; 10 µM) was 60.5% (inactive). For the same compound, the growth (HS 578T breast; 12.5 µM) was -70.9% (active), the growth (NCI/ADR-RES ovarian; 10 µM) was 43.2% (inactive) and the growth (NCI/ADR-RES ovarian; 12.5 µM) was -41.2% (active).

For CN(Cc1cnc2nc(N)nc(N)c2n1)c1ccc(C(=O)N[C@@H](CCC(=O)O)C(=O)O)cc1, the growth (SR leukemia; 2.5 µM) was 32% (inactive), the growth (SR leukemia; 10 µM) was 26.8% (inactive) and the growth (RPMI-8226 leukemia; 2.5 µM) was 33.9% (inactive). The growth (RPMI-8226 leukemia; 10 µM) was 41.7% (inactive), the growth (OVCAR-5 ovarian; 2.5 µM) was 41.1% (inactive) and the growth (OVCAR-5 ovarian; 10 µM) was 27.2% (inactive). The growth (OVCAR-4 ovarian; 2.5 µM) was 93.4% (inactive), the growth (OVCAR-4 ovarian; 10 µM) was 105% (inactive) and the growth (SK-OV-3 ovarian; 2.5 µM) was 75% (inactive). The growth (SK-OV-3 ovarian; 10 µM) was 56.2% (inactive), the growth (IGROV1 ovarian; 2.5 µM) was 38.7% (inactive) and the growth (IGROV1 ovarian; 10 µM) was 21% (inactive). The growth (OVCAR-3 ovarian; 2.5 µM) was 54.2% (inactive), the growth (OVCAR-3 ovarian; 10 µM) was 47.8% (inactive) and the growth (HS 578T breast; 2.5 µM) was 27.4% (inactive). For the same compound, the growth (NCI/ADR-RES ovarian; 2.5 µM) was 29% (inactive) and the growth (NCI/ADR-RES ovarian; 10 µM) was 7.09% (active).
